FECH block – inhibitors of human ferrochelatase, primary screen, biochemical, purified FECH, Ni-mesoporphyrin absorbance; calls only at 10 µM (by protocol); hit rate 3.3% among 20,000; AID 1671448, 2021; Ni-mesoporphyrin absorbance 550 nm;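 active = enzyme reaction rate more than 3 SD below the solvent-only control wells on the same plate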;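 note: lower slope than DMSO wells means FECH inhibition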
Target sequence (P22830 whole entry, looked up): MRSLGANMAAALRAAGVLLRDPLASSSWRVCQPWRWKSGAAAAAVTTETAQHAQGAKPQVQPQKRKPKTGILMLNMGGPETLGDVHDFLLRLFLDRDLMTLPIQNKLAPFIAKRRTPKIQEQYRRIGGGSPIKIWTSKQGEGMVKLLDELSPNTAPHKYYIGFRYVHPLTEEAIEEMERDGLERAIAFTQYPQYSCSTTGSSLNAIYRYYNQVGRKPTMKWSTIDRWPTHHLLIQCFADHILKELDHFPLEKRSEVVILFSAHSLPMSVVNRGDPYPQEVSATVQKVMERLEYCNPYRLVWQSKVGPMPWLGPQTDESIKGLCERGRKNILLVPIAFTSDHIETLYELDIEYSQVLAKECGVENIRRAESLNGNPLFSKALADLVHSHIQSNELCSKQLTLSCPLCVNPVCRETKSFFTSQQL
Of the large screens only hits and unclear results are named; the others gave an inactive call. The entries come from a sample that favours hits as a whole.

Cc1cc(C)cc(C(=O)Nc2cc(C)nn2-c2ncnc3c2cnn3-c2cccc(Cl)c2)c1	FECH block active
Cc1cccc(-c2nc3nc(CN4CCN(c5ccc(F)cc5)CC4)cc(=O)n3[nH]2)c1	none
Cc1ccc(-n2c(CN3CCN(S(=O)(=O)c4ccc(C)cc4)CC3)nc3cccnc32)cc1	none
CN(C)CC1(O)CCCN(C(=O)c2ccc(N(C)C)c3ccccc23)CC1 (configuration not stated)	none
Cc1ccc(N(Cc2nc3nc(C)cc(C)n3n2)C(=O)c2ccc(C(C)(C)C)cc2)cc1	FECH block active
Cc1cc(C)n2nc(CN(C(=O)c3ccc(F)cc3)c3ccc(Cl)cc3)nc2n1	none
COCc1ccc(C(=O)N2CCc3c(c(C(=O)O)nn3CC3CC3)C2)o1	none
CCn1c(CC2CCN(C(=O)CCc3n[nH]c(C)c3C)CC2)nn(C)c1=O	none
CCc1nc(-c2nc3c([nH]2)CC(c2ccc(Cl)cc2)CNC3=O)no1 (configuration not stated)	none
CCOC(=O)c1cc2ccsc2n1CC(=O)NC(C)(C)C	none
Cc1ccc(NS(=O)(=O)c2cc(N3C(=O)CCS3(=O)=O)ccc2C)cc1C	none
C[C@@]1(O)CCN(C(=O)Cc2ccc(O)cc2)C[C@@H]1Cc1ccccc1	none
COc1ccc(NC(=O)CN2CCN(Cc3ccccc3Cl)S2(=O)=O)cc1Cl	none
CCCc1cc(=O)n2[nH]c(CNc3cc(Cl)ccc3C)nc2n1	FECH block active
COc1cccc(-c2cc(C(F)(F)F)ccn2)c1OC	none
Cc1c(Cl)cccc1NC(=O)CN1CCCN(Cc2ccccc2Cl)S1(=O)=O	FECH block active
CCc1ccccc1NCc1cc(=O)n2[nH]c(-c3ccc(C(C)(C)C)cc3)nc2n1	FECH block active
COc1ccccc1N1CCN(S(=O)(=O)c2cc(N3C(=O)CCS3(=O)=O)ccc2C)CC1	none
CN(C)CC1(O)CCCN(C(=O)c2cnc3c(c2)ncn3C)C1 (configuration not stated)	none
CCN1CCN(c2nc(Nc3cc(OC)ccc3OC)c3cnn(-c4ccccc4)c3n2)CC1	none
CCOc1ccc(NC(=O)Nc2ccc(Sc3cc(CC)nc4nc(C)nn34)cc2)cc1	none
COc1ccc(S(=O)(=O)N2CCN(Cc3nc4cccnc4n3-c3ccccc3)CC2)cc1OC	FECH block active
CCc1cc(Sc2ccc(NC(=O)Nc3ccc(Br)cc3)cc2)n2nc(C)nc2n1	none
Cn1c(=O)c(C(=O)Nc2ccc(Oc3ccc(Cl)cc3)cc2)nc2ccccc21	FECH block active
C=CCNC(=O)c1ccccc1NC(=O)CN1c2ccc(C(C)C)cc2-c2ccccc2S1(=O)=O	none
O=C(NC1CCCCC1)c1nc[nH]c1C(=O)NC1CCCCNC1=O (configuration not stated)	none
CCOc1ccc(N(Cc2nc3nc(C)cc(C)n3n2)C(=O)C(C)(C)C)cc1	none
O=C(CCn1cnc2onc(-c3cc(F)cc(F)c3)c2c1=O)NCCc1ccccc1Cl	none
CCOC(=O)[C@H](C)NC(=O)C1(c2ccccc2F)CC1	none
CC(C)c1ccc2c(c1)-c1ccccc1S(=O)(=O)N2CC(=O)Nc1cccc(F)c1	FECH block active
COc1cccc(-c2cc(N3CCN(S(=O)(=O)c4ccc(C(C)C)cc4)CC3)ncn2)c1	none
CCc1nc2nc(C)[nH]n2c(=O)c1NC(=O)Nc1ccccc1F	none
CNC(=O)c1ccc(Cn2c(=O)c3cc(OC)c(OC)cc3n(CC(=O)NC3CCCC3)c2=O)cc1	FECH block active
COc1ccc(N2CCCS2(=O)=O)cc1NC(=O)c1c(OC)cccc1OC	none
Cc1ccc(C(=O)Nc2cc(C)nn2-c2ncnc3c2cnn3-c2cccc(C)c2C)cc1	FECH block active
CNc1ncc(CN(C)C(=O)c2cccc(-n3cccn3)c2)cn1	none
CCc1cc(Sc2ccccc2NC(=O)c2cccc(C)c2)n2ncnc2n1	none
Cc1ccc(Nc2nc(N3CCCC(C)C3)nc3c2cnn3-c2ccccc2)cc1C (configuration not stated)	none
CCc1ccc(S(=O)(=O)NCCn2c(C(F)(F)F)nc3cccnc32)cc1	none
CCCc1cc(=O)n2[nH]c(CNc3cccc(C)c3C)nc2n1	FECH block active
CNC(=O)[C@@H]1C[C@@H](N)CN1C(=O)c1cc(OC)nc2ccccc12	none
Cn1c(=O)c2c(-c3ccc(Cl)cc3)c(Nc3ccccc3)oc2n(C)c1=O	none
COc1ccc(CNc2nc3nc(CNc4cccc(C)c4C)cc(=O)n3[nH]2)cc1	none
COCCNC(=O)CN1c2ccc(Br)cc2-c2ccccc2S1(=O)=O	FECH block active
CCOc1ccc(N(Cc2nc3nc(C)cc(C)n3n2)C(=O)c2ccccc2C)cc1	none
COC(=O)c1cc(S(=O)(=O)N2CCCC2C(=O)Nc2ccc(OC)cc2)cn1C (configuration not stated)	none
Cc1ccc(NC(=O)CN2CCN(Cc3ccc(F)cc3Cl)S2(=O)=O)cc1C	none
CCN(CCNC(=O)C1CCCN(c2ncnc3c2nc2n3CCCCC2)C1)Cc1ccccc1 (configuration not stated)	none
Cc1cc(N2CCCCC2)nc(N2CCN(S(C)(=O)=O)CC2)n1	none
O=C(c1csc(S(=O)(=O)Nc2ccccc2F)c1)N1CCCCC1	none
CCOc1ccc(NC(=O)Nc2ccc(Sc3c(CC)c(C)nc4ncnn34)cc2)cc1	none
COc1ccc(Cl)cc1NCc1cc(=O)n2[nH]c(NCc3ccccc3)nc2n1	none
COc1ccccc1C(=O)Nc1cccc(NC(=O)CCc2nncn2C)c1	none
CCCCOc1ccccc1C(=O)N1CCNCC1C(=O)N1CCCC1 (configuration not stated)	none
CCc1ccc(S(=O)(=O)N2CCN(Cc3nc4cccnc4n3-c3ccc(C)cc3)CC2)cc1	none
CC1CCCCN1S(=O)(=O)c1cc2c(cc1Cl)NC(=O)CO2 (configuration not stated)	none
CCn1cnnc1C(C)NC(=O)c1ccc2c(c1)nnn2C (configuration not stated)	none
COc1ccc(NC(=O)CN2c3ccc(C(C)C)cc3-c3ccccc3S2(=O)=O)cc1Cl	none
CN(Cc1ccc2ccccc2n1)C(=O)c1ccc(CSc2ncn[nH]2)o1	none
COc1ccc(Nc2cc(C)nc(Nc3ccc(NC(=O)CC4CCCC4)cc3)n2)cc1	none
CCN(Cc1ccc(-c2ccccn2)cc1)C1CCS(=O)(=O)C1 (configuration not stated)	none
COc1cc(CN[C@@H]2CS(=O)(=O)C[C@H]2O)ccc1OCc1cccc(F)c1	none
COc1cccc(CNS(=O)(=O)c2ccc3c(c2)CCN3C(=O)CCC(=O)N2CCCCCC2)c1	none
COc1ccc(Cl)c(CN2CCN(c3ncc(F)cn3)CC2)c1F	none
COc1ccc(N2CCN(C(=O)c3nc4ccccc4n(C)c3=O)CC2)cc1	none
Cc1cccc(N(Cc2nc3nc(C)cc(C)n3n2)C(=O)c2ccc(F)cc2)c1	FECH block active
CCC(CC)C(=O)Nc1cccc(OCc2cc(=O)n3ccc(C)cc3n2)c1	none
O=C([C@H]1CCCO1)N1CCc2nnc(CCc3ccccc3)n2CC1	none
CC(C)(C)c1ccc(-c2nc3nc(CN4CCCCC4)cc(=O)n3[nH]2)cc1	none
CNc1ncc(CN(C)C(=O)c2cc(COc3ccccc3)[nH]n2)cn1	none
O=C(CN1CCN(Cc2ccc(F)cc2Cl)S1(=O)=O)Nc1cccc(F)c1	none
COc1ncccc1-c1ccc(-c2ncc(C)cn2)cc1	none
O=C(CN1CCN(Cc2ccccc2F)S1(=O)=O)Nc1ccccc1Cl	none
CCCNC(=O)Cn1c(=O)n(Cc2ccc(C(=O)NC)cc2)c(=O)c2cc(OC)c(OC)cc21	none
CN1CCCCC1C(=O)N1CCC(c2n[nH]c(=O)n2-c2ccccc2)CC1 (configuration not stated)	none
Cc1ccc(S(=O)(=O)N2CCN(Cc3nc4cccnc4n3-c3ccccc3)CC2)cc1C	none
CN1CCN(Cc2cc(=O)n3[nH]c(-c4ccc(C(C)(C)C)cc4)nc3n2)CC1	none
COCC1(C(=O)N2C[C@H](OC(C)C)[C@@H](O)C2)CCC1	none
